# Measured values from PubChem BioAssay (NCATS).
# Inconclusive results are not listed. Where a call stands in place of a potency, no number is given. A number with no mark means an inactive call. The source made the active and inactive calls. The call rests on the fitted dose curve; in most records, active means well fitted inhibition curve with a large enough effect; inconclusive means small, poorly fitted or top-dose-only effect; inactive means flat fitted curve, though single readings scatter.
# Target: Calcium and integrin-binding protein 1 (Homo sapiens) (UniProt Q99828)
# Sequence (Q99828 whole entry, looked up): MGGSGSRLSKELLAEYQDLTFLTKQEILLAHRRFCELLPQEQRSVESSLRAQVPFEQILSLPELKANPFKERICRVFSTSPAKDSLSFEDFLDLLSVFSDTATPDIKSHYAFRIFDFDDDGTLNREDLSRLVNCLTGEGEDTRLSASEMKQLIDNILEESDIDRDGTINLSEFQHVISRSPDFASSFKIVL
# Assay: Primary qHTS for Identification of Calcium Integrin Binding Protein 1 (CIB1) Competitor (AID 1508620);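 further: GST tagged CIB1 binding a fluorescein labelled alphaIIb integrin peptide tracer; top concentration of the series differs between compounds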
# Conditions: CIB1-GST / FITC-alphaIIb peptide fluorescence polarization; series mostly up to 114 µM
# How it was run: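 CIB1-GST (1 uM final) and compound incubated 15 min at room temperature before adding FITC-alphaIIb peptide tracer (100 nM final). Competition for binding read by fluorescence polarization (ex 480, em 540) after another 15 min at room temperature.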
Compound,Potency,"activity change, negative = inhibition"
C=C(C)C1CCC2(C(=O)O[C@@H]3O[C@H](CO[C@@H]4O[C@H](CO)[C@@H](O)[C@H](O)[C@H]4O)[C@@H](O)[C@H](O[C@@H]4O[C@@H](C)[C@H](O)[C@@H](O)[C@H]4O)[C@H]3O)CCC3(C(=O)O)C(CCC4C5(C)CCC(O)C(C)(C)C5CCC43C)C12 (stereo not given in full),inactive,
CC(=O)N[C@H]1[C@H](O[C@H]2CC[C@@]3(C)C(CC[C@]4(C)C3CC=C3[C@@H]5CC(C)(C)CC[C@]5(C(=O)OC5OCC(O)C(O)C5O)CC[C@]34C)C2(C)C)O[C@H](COC2OC(C)C(O)C(OC3OC(C)C(O)C(O)C3O)C2O)[C@@H](O)[C@@H]1O (stereo not given in full),inactive,
CC(C)CCC[C@@H](C)[C@H]1CC[C@H]2[C@@H]3CC(=O)[C@H]4C[C@@H](O)CC[C@]4(C)[C@H]3CC[C@]12C,inactive,
CC1(C)CC[C@]23CO[C@@]4(CCC5[C@@]6(C)CC[C@H](O[C@@H]7OC[C@H](O[C@@H]8O[C@H](CO)[C@@H](O)[C@H](O)[C@H]8O)[C@H](O)[C@H]7O[C@@H]7O[C@H](CO)[C@@H](O[C@@H]8O[C@H](CO)[C@@H](O)[C@H](O)[C@H]8O)[C@H](O)[C@H]7O)[C@@](C)(CO)C6CC[C@@]5(C)[C@]4(C)C[C@H]2OC2OCC(O)C(O)C2O)C3C1 (stereo not given in full),,-6.44% [at 12.4 µM]
CN[C@H](CC(C)C)C(=O)N[C@H]1C(=O)N[C@@H](CC(N)=O)C(=O)N[C@H]2C(=O)N[C@H]3C(=O)N[C@H](C(=O)N[C@H](C(=O)O)c4cc(O)cc(O)c4-c4cc3ccc4O)[C@H](O[C@H]3C[C@](C)(N)[C@@H](O)[C@H](C)O3)c3ccc(c(Cl)c3)Oc3cc2cc(c3O[C@@H]2O[C@H](CO)[C@@H](O)[C@H](O)[C@H]2O[C@H]2C[C@](C)(NCc3ccc(-c4ccc(Cl)cc4)cc3)[C@@H](O)[C@H](C)O2)Oc2ccc(cc2Cl)[C@H]1O,inactive,
